Compound activity as filed in PubChem BioAssay.
HCMV antiviral: human cytomegalovirus inhibition; activity change, negative = inhibition, % at 57.5 µM; HFF cells, HCMV-luciferase reporter, 72 h; hits give low values; actives 4.5% (n = 410,000); in the data active = activity change below about -60%; inconclusive = no clear call, values can overlap the other calls; inactive = above about -39%
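Screen run at 2 compound doses on HFFs infected with reporter HCMV, MOI 1 PFU/cell. Luciferase activity from cell lysates at 72 h post infection gave inhibition relative to buffer-only and Salinomycin wells.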
Vaccinia Venus: inhibitors of vaccinia virus (Venus reporter) | actives 0.46% (n = 330,000) | Vaccinia virus Venus reporter expression, fluorescence | Potency, µM (highest dose often 36.5 µM), inactives show at the top dose activity change, negative = inhibition, actives largely listed as inhibitors; calls by dose curve; tested in A549 cells; also: potency is read from the fitted curve at half-maximal effect; nearly all actives have a fitted effect of over 30% in size
LmPK inh: LmPK (Leishmania mexicana) enzyme inhibition; Q27686; purified LmPK, Kinase-Glo ATP luminescence, 1 h; Potency, µM (doses to about 57.5 µM), for the others: at the highest dose activity change, negative = inhibition, hits mostly inhibitors; actives 0.37% (n = 290,000); AID 1721; also: potency is read from the fitted curve at half-maximal effect
Target sequence (Q27686 whole entry, looked up): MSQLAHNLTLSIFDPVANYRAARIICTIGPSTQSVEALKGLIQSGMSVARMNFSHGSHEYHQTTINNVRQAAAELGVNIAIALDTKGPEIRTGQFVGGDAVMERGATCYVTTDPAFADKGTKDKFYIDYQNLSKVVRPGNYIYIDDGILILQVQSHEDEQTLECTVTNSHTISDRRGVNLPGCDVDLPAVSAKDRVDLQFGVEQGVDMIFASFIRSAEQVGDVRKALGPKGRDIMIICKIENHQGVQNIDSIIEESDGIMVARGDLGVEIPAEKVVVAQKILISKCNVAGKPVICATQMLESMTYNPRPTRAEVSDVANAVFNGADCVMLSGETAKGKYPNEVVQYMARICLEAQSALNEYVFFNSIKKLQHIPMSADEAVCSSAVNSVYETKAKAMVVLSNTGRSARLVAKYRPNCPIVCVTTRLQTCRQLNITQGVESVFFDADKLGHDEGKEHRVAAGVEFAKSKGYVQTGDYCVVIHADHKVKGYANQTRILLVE
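0.1 nM LmPK, 0.5 mM PEP, 0.1 mM ADP; 50 mM imidazole pH 7.2, 7 mM MgCl2, 50 mM KCl; 1 h RT. Kinase-Glo luminescence readout, normalized to no-enzyme (full inhibition) and uninhibited wells.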
VACV mCherry inh: vaccinia inhibition (mCherry reporter); Vaccinia virus mCherry reporter infection, fluorescence; Potency, µM (titrated, usually from 36.5 µM), for the others: top-dose activity change, negative = inhibition, actives largely listed as inhibitors; actives 0.63% (n = 310,000); AID 720579; calls by dose curve; tested in A549 cells; also: potency is read from the fitted curve at half-maximal effect; nearly all actives have a fitted effect of over 35% in size
TbPYK inhibitor: blocks Trypanosoma brucei pyruvate kinase; Potency, µM (series often up to 76.8 µM), inactives show at the top dose activity, negative = inhibition, hits mostly inhibitors; AID 624173; TbPYK enzyme, Kinase-Glo Plus ATP luminescence, 45 min; actives 0.12% (n = 410,000); Q57TT1; also: potency is read from the fitted curve at half-maximal effect; nearly all actives have a fitted effect of over 50% in size
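Luminescent Kinase-Glo Plus end-point after 45 min room-temperature reaction of T. brucei pyruvate kinase started with 130 uM ADP (final). Buffer TEA 50 mM pH 7.2 with KCl, MgCl2, BSA, Tween-20; titration-based qHTS with fitted concentration-effect curves.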
Active calls of the source: *; i = inactive; ? = inconclusive; / = no result given; + = active, no number; ! = a repeat was not active; [ ] = dose if it differs, or a comment. In the library only some 5% were active in any assay of this set; here they are far more common. Unless noted, calls follow the shape of the dose curve; as a rule, active = well fitted curve in the direction sought with a large enough effect; inconclusive = small, poorly fitted or top-dose-only effect, or another doubt; inactive = no such curve, though single readings can be large; an effect the other way counts as inactive or inconclusive. % is scaled to controls: 0 for no effect and ±100 for the full control effect.

SMILES	HCMV antiviral	Vaccinia Venus	LmPK inh	VACV mCherry inh	TbPYK inhibitor
CCN(CC)CCN(Cc1cc2cc3c(cc2[nH]c1=O)OCCO3)C(=S)NCCCOC	22	-23%	3%	-6%	-10%
CCCCN(C)CCCNC(=O)C1CCC(CNS(=O)(=O)c2c(C)cc(C)cc2C)CC1 (stereo unspecified)	-21	/	1%	/	-1%
CCOc1ccc(NC(=O)C2CCCN(c3nn4cc(-c5ccc(OC)cc5)nc4s3)C2)cc1 (stereo unspecified)	+	-27%	/	-29%	-9%[15.4 µM]
COc1ccc(NC(=O)c2cc(-c3cccnc3)nc3ccc(C)cc23)cc1OC	-17	-9%	1%	-12%	3%
Cc1cc(NC(=O)c2ccc([N+](=O)[O-])o2)ccc1NC(=O)c1ccco1	-85*	/	0%	/	-5%
Cc1cc(C)c2c(c1)/C(=N/Nc1ccc(S(N)(=O)=O)cc1[N+](=O)[O-])CCC2	-18	/	-6%	/	-3%
Cc1cc(C(=O)C(=O)Nc2nnc(C(C)C)s2)c(C)n1-c1ccccc1	-87*	-4%	/	-5%	-4%
CCOc1ccccc1/C=C/c1onc(C)c1S(=O)(=O)N1CCC(C(=O)N2CCCCC2)CC1	0	-18%	/	-28%	-3%[15.4 µM]
CC(Oc1ccccc1)C(=O)N=Nc1c(O)[nH]c2ccc(Br)cc12 (stereo unspecified)	0	/	2%	/	2%
S=c1[nH]nc(COc2ccccc2)n1/N=C/c1ccc(Cl)cc1	13	-2%	2%	i	-7%
CCOc1ccccc1NS(=O)(=O)c1c(-c2ccc(C)cc2)csc1C(=O)OC	13	6%	/	-12%	1%
COC(=O)c1ccc2nc(-c3ccc4c(c3)OCO4)cn2c1	-9	-4%	?	-1%	-12%
CCC(NC(=O)CCl)c1ccc(C)cc1 (stereo unspecified)	-78*	-8%	1%	-21%	5%
Cc1ccc(-c2nnc(NC3CCCCC3)c3ccccc23)cc1S(=O)(=O)N1CCN(C)CC1	-74*	-12%	7%	?	1%
O=C(NCCc1nc2ccccc2n1CCCOc1ccc2ccccc2c1)C1CCCCC1	/	?	/	3.2µM*	/
O=C(CCn1cnc2ccccc2c1=O)Nc1ccc(Cl)c(Cl)c1	-74*	/	5%	/	-11%
O=[N+]([O-])c1ccc(/C=C/c2ccnc3ccccc23)cc1	/	19%	/	22%	/
c1cc2c(cc1-c1[nH]ncc1CN1C[C@H]3CC[C@H]1C3)OCO2	?	-3%	0%	-1%	-1%
CSc1ccc(Cn2c(C)c(C(=O)NCc3cccc(C(F)(F)F)c3)sc2=O)cc1	14	-5%	/	4%	-6%
COc1cccc(CNc2nc3cc(-c4cnn(Cc5ccccc5)c4)sc3c(=O)n2C)c1	-82*	?	/	-4%	-9%
O=C(Nc1ccc(N2CCOCC2)c(Cl)c1)c1ccc([N+](=O)[O-])o1	-102*	?	-8%	?	-6%
Cc1ccc2c(CN3CCCCC3)cc(=O)oc2c1	-77*	-4%	-6%	7%	1%
CCn1nc(C)c(NS(=O)(=O)c2ccc(C)cc2)c1C	-74*	-19%	3%	-27%	0%
O=C(Nc1cccc(C(F)(F)F)c1)C1CCN(S(=O)(=O)c2ccc(N3CCCC3=O)cc2)CC1	-66*	/	7%	/	-2%
CCOC(=O)N1CCN(S(=O)(=O)N2CCCC(C(=O)NCc3ccc(OC)cc3)C2)CC1 (stereo unspecified)	+	-1%	1%	-11%	-1%
SMILES	HCMV antiviral	Vaccinia Venus	LmPK inh	VACV mCherry inh	TbPYK inhibitor
CCn1c(-c2ccc(-c3ccccc3)cc2)c[nH]c1=S	-9	-14%	1%	i	-24%
CCOC(=O)N1CCN(C(=O)CSc2nnc(-c3ccc(C(C)(C)C)cc3)o2)CC1	26	?	3%	5.6µM*	-3%
CC(C)Cn1c(=O)c(C(=O)Nc2ccccc2S(N)(=O)=O)c(O)c2ccccc21	-24	?	4%	?	1%
COc1ccc(Cn2cc(CN3CC(N4CCSCC4)CS3(=O)=O)nn2)cc1 (stereo unspecified)	-100*	-2%	/	0%	-14%
O=C1CC(c2ccccc2)CC2=C1C=Nc1ccccc1N2 (stereo unspecified)	-77*	-20%	-1%	-3%	0%
C[C@@H]1CCCCO[C@H](CN(C)C(=O)Nc2cccc3ccccc23)[C@@H](C)CN([C@H](C)CO)C(=O)c2cc(N(C)C)ccc2O1	2	-23%	/	-15%	11µM*
C/[N+]([O-])=C\c1cccc(OCCN2CCN(c3ncc(C(F)(F)F)cc3Cl)CC2)c1	-74*	-7%	0%	-14%	5%
O=C(Nc1nc(-c2ccccn2)cs1)c1ccc([N+](=O)[O-])o1	45	-13%	-8%	?	?
N#CC(C#N)=C(Nc1ccc(F)cc1)SCc1cccc(F)c1	-99*	?	4%	?	-7%
CCC1CCCCN1S(=O)(=O)c1ccc(NC(=O)c2cccnc2)cc1 (stereo unspecified)	-12	-28%	-7%	-20%	2%
CCN(CC)c1ccc(/C=C/[N+](=O)[O-])cc1	-114*	7%	-9%	-25%	6%
Cc1ccc(S(=O)(=O)N2C[C@H]3[C@H]4C(=O)N(c5ccccc5)C(=O)[C@H]4C[C@H](OC(=O)Nc4c(C)noc4C)[C@@]3(O)C2)cc1	-8	-2%	/	i	-9%
COc1cccc(-c2nc(CS(=O)(=O)CC(=O)NCC(C)c3ccccc3)c(C)o2)c1 (stereo unspecified)	24	-17%	1%	-6%	-3%
CCOc1ccc(S(=O)(=O)NCc2ccncc2)cc1NC(=O)c1ccccc1	-87*	-20%	/	-9%	1%
CCOC(=O)c1cc2nc(OCC)nc(OCC)c2[nH]1	-29	-14%	/	i	13%
O=C(/C=C/c1ccccc1Cl)c1ccc[nH]1	-62*	?	-17%	13µM*	-11%
Nc1nc(CCl)nc(Nc2cccc3ccccc23)n1	-98*	/	0%	/	-5%
CCn1c(O)c(/C=N/NC(=O)c2ccccc2)c(=O)[nH]c1=S	-63*	/	0%	/	-1%
O=C1NC(=S)N/C1=C/c1cccn1-c1ccc([N+](=O)[O-])cc1	-8	?	2%	?	-6%
Cc1ccc2[nH]c(-c3cccc(F)c3)cc(=O)c2c1	-69*	?	2%	?	-4%
NCCCC[C@H]1CN=C(N)N1CCCCC1CCCCC1	-82*	-15%	/	i	0%
COc1ccc(Nc2nccc(-c3ccc([N+](=O)[O-])cc3)n2)cc1	?	-14%	0%	-25%	-3%
Nc1cccc(-c2nc3ccc(N)cc3s2)c1	6	-20%	13µM*	?	?
Nc1nn(-c2ccccc2)c(N)c1N=Nc1ccccc1	171	?	-1%	-22%	-8%
O=c1cc(O)c2sc(Nc3cccc(C(F)(F)F)c3)nc2[nH]1	-40	-4%	-2%	-13%	-7%
CCOc1ccc(CCNC(=O)CN2C(=O)COc3ccc(S(=O)(=O)N4CCOCC4)cc32)cc1	-34	-2%	0%	i	-7%
CCc1ccccc1NC(=O)c1ccc(Cn2nc(N3CCN(c4ccccc4)CC3)ccc2=O)o1	-75*	-20%	/	-28%	-8%
c1ccc(CCNCCCOc2cccc3ccccc23)cc1	7	?	-6%	-19%	0%
